We go through 16 compounds from PubChem BioAssay (NCI).

Compounds without any hit were thinned out: in the full panel of roughly 83,000, 20% have a hit.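 A percent growth of 40 corresponds to 60% growth inhibition; 0 means no net growth; -100 means all cells died. Active threshold: below 10.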 A number with no mark means an inactive call. The source made the active and inactive calls.

Among the test systems are T-47D breast; BT-549 breast; MDA-MB-435 melanoma; SW-620 colon; MCF7 breast; HCT-116 colon; HCC-2998 colon; KM12 colon.
Holding throughout (experiment): NCI-60 one-dose screen, 48 h (100 = growth as untreated, 0 = no growth, -100 = all killed)
Conditions in all cases: 10 µM unless noted

With `CC(=O)n1nc(C(=O)OC(C)C)c2cc(C)c(C)cc21`, the growth with T-47D breast was 88.7%; with BT-549 breast, 98.2%; in the experiment on MDA-MB-435 melanoma, 98.6%; in the experiment on SW-620 colon it was 98.8%; in the experiment on MCF7 breast, 90.8%; in the experiment on HCT-116 colon, 83.8%. The growth with HCC-2998 colon and with KM12 colon was 105% each time.

As for `COc1ccc(-c2nn(-c3ccccc3)cc2/C=C2/SC(=S)N(C)C2=O)cc1`, the growth in the experiment on T-47D breast was 35.1%; in the experiment with BT-549 breast, 102%; in the experiment with MDA-MB-435 melanoma, 84.9%; in the experiment with SW-620 colon, 66.8%; in the experiment on MCF7 breast, 75.3%; in the experiment with HCT-116 colon, 31%. Also, the growth in the experiment with HCC-2998 colon was 98.9%; in the experiment on KM12 colon, 98.4%.

`CC(C)(C)n1cc(-c2ccnc(NCCNS(=O)(=O)c3cccc(F)c3)c2)c(-c2ccccc2)n1`: the growth was 44.2% in the experiment with T-47D breast; 93% in the experiment with BT-549 breast; 99.8% with MDA-MB-435 melanoma; 94.2% with SW-620 colon; 67.8% in the experiment on MCF7 breast; 79% with HCT-116 colon. Also, the growth is 91% in the experiment on HCC-2998 colon and 93.5% with KM12 colon.

In the case of `CCCCN1C(=O)/C(=c2\sc3n(c2=O)C2C(NN=3)N(CC)C(=O)N2CC)c2ccccc21` (stereo not drawn), the growth was 20.5% in the experiment with T-47D breast; 20.6% in the experiment on BT-549 breast; -34% (active) with MDA-MB-435 melanoma; 28.3% in the experiment with SW-620 colon; 5.32% (active) in the experiment on MCF7 breast; 3.15% (active) in the experiment with HCT-116 colon. Further, the growth in the experiment with HCC-2998 colon was 6.49% (active); with KM12 colon it was 16.1%.

Take `COc1cc(-c2nc(SCCC(C)C)nc(Nc3ccccc3Cl)c2C#N)cc(OC)c1OC`: the growth in the experiment on T-47D breast was 81.5%; in the experiment with BT-549 breast, 88.4%; in the experiment on MDA-MB-435 melanoma it was 96.6%; in the experiment with SW-620 colon, 102%; in the experiment with MCF7 breast, 85.7%; in the experiment with HCT-116 colon, 89.3%. In addition, the growth is 109% in the experiment with HCC-2998 colon and 96.3% with KM12 colon.

As for `C#Cc1cccc(Nc2ncnc3ccc(-c4cnc(N)nc4)cc23)c1`, the growth in the experiment with T-47D breast was 5.19% (active); with BT-549 breast, 28.9%; in the experiment on MDA-MB-435 melanoma it was 43.2%; with SW-620 colon it was 60.9%; in the experiment with MCF7 breast, 15.7%; in the experiment on HCT-116 colon, 47.9%. Also, the growth was 64.7% with HCC-2998 colon and 68.6% in the experiment with KM12 colon.

For `CO[C@]12C=C/C(=C(/C(=O)OCc3cccnc3)C(=O)CCCCCCCC[C@@]3(OC)C=C/C(=C(/C(=O)OCc4cccnc4)C(=O)CCCCCCCC1)O3)O2`, the growth in the experiment on T-47D breast was 38.4%; with BT-549 breast, -24.7% (active); in the experiment on MDA-MB-435 melanoma it was -11.8% (active); in the experiment with SW-620 colon, 13.8%; in the experiment with MCF7 breast, 18.5%; in the experiment on HCT-116 colon, -35.5% (active). Moreover, the values for the growth in the experiment with HCC-2998 colon and with KM12 colon were -79.2% (active) and -70.4% (active), respectively.

Turning to `C=C(C)[C@@H]1CC[C@]2(C(=O)O)CC[C@]3(C)[C@H](CC[C@@H]4[C@@]5(C)C[C@@H](Cc6cn(CCO[C@@H]7O[C@H](COC(C)=O)[C@H](OC(C)=O)[C@H](OC(C)=O)[C@H]7OC(C)=O)nn6)[C@H](O)C(C)(C)[C@@H]5CC[C@]43C)[C@@H]12`, the growth in the experiment on T-47D breast is 51.6%; with BT-549 breast, 42.7%; in the experiment with MDA-MB-435 melanoma, 94.2%; in the experiment on SW-620 colon it was 77.1%; in the experiment on MCF7 breast it was 47.1%; in the experiment with HCT-116 colon, 44.7%. In addition, the growth is 81.5% in the experiment on HCC-2998 colon and 55.9% in the experiment on KM12 colon.

As for `Cc1nnc(-n2c(O)cc(=O)n(-c3ccccc3)c2=S)nc1/C=C/c1ccc(N(C)C)cc1`, the growth with T-47D breast is 38%; with BT-549 breast it was 63.1%; in the experiment with MDA-MB-435 melanoma, 24.8%; with SW-620 colon, 67.2%; with MCF7 breast, 21.6%; in the experiment with HCT-116 colon, 56.1%. Also, the growth with HCC-2998 colon is 63.7%; with KM12 colon, 47.9%.

For the compound `C#COc1cccc(Nc2ncnc3ncc(NC(=O)CCl)cc23)c1`, the growth with T-47D breast is 30.5% [6.25 µM]; with BT-549 breast, 28.6% [6.25 µM]; in the experiment with MDA-MB-435 melanoma, 17.1% [6.25 µM]; in the experiment on SW-620 colon it was -55.1% [6.25 µM] (active); with MCF7 breast, -0.408% [6.25 µM] (active); in the experiment on HCT-116 colon, -32.6% [6.25 µM] (active). The growth in the experiment on HCC-2998 colon is 51.5% [6.25 µM]; in the experiment on KM12 colon, 15.7% [6.25 µM].

For `CCOC(=O)c1cnc2ccccc2c1Cl`, the growth is 102% with T-47D breast; 112% in the experiment with BT-549 breast; 98.9% in the experiment with MDA-MB-435 melanoma; 90.9% in the experiment on SW-620 colon; 99.1% in the experiment on MCF7 breast; 95.7% in the experiment on HCT-116 colon. The growth in the experiment on HCC-2998 colon was 98.4%; in the experiment on KM12 colon, 101%.

Take `COc1ccccc1NC(=O)Cn1cc(CN2CCN(c3ccnc4cc(Cl)ccc34)CC2)nn1`: the growth in the experiment on T-47D breast is 81.7%; with BT-549 breast, 96.8%; in the experiment with MDA-MB-435 melanoma it was 97.6%; in the experiment with SW-620 colon, 91.9%; in the experiment on MCF7 breast, 83.5%; in the experiment with HCT-116 colon, 98.3%. The values for the growth in the experiment on HCC-2998 colon and with KM12 colon were 107% and 89.6%, respectively.

On to `N#Cc1cccc(-c2c(-c3ccc4ccccc4c3)oc3ccccc3c2=O)c1`, for which the growth with T-47D breast is 45.1%; with BT-549 breast, 34.1%; in the experiment with MDA-MB-435 melanoma, -26.8% (active); in the experiment on SW-620 colon, 14.6%; with MCF7 breast it was 20.3%; with HCT-116 colon, 12.4%. The growth is 68.8% in the experiment with HCC-2998 colon and 25.9% in the experiment with KM12 colon.

Regarding `CCCCCCNC(=O)Oc1ccc(/C(=C(/C)Cc2ccc(OC)cc2)c2ccc(OCCCN(C)C)cc2)cc1`, the growth is 18.9% in the experiment with T-47D breast; 79% in the experiment with BT-549 breast; 19.5% in the experiment on MDA-MB-435 melanoma; -21.8% (active) in the experiment on SW-620 colon; 8.65% (active) in the experiment on MCF7 breast; -52.2% (active) with HCT-116 colon. The growth in the experiment with HCC-2998 colon is 35.2%; with KM12 colon, 35.6%.

As for `COC(=O)c1cc(-c2ccc(OC)cc2)[nH]c1N/N=C/c1c(Cl)cccc1Cl`, the growth with T-47D breast is 45.5%; in the experiment on BT-549 breast, -9.36% (active); in the experiment with MDA-MB-435 melanoma, -54.7% (active); in the experiment on SW-620 colon, 9.62% (active); in the experiment with MCF7 breast it was 1.03% (active); in the experiment on HCT-116 colon, -64.5% (active). Besides, the growth with HCC-2998 colon was 67.4%; in the experiment with KM12 colon it was 2.76% (active).

As to `O=[N+]([O-])C1C(c2ccccc2)C12c1ccccc1-c1ccccc12` (stereo not drawn), the growth with T-47D breast is 57.6%; in the experiment with BT-549 breast, -42.3% (active); with MDA-MB-435 melanoma, -23.1% (active); in the experiment on SW-620 colon, 3.12% (active); in the experiment with MCF7 breast, 9.88% (active); in the experiment with HCT-116 colon, -18.8% (active). For the same compound, the values for the growth with HCC-2998 colon and with KM12 colon were -18.8% (active) and 1.09% (active), respectively.
